Inconclusive results are not listed. Active and inactive are the calls of the source. The calls were made as follows: active = hit-call score of the fitted dose curve at least 0.9, where 1 is the maximum; inconclusive = response in the unintended direction; inactive = score below 0.9.
Each compound was assayed against D(1A) dopamine receptor (Homo sapiens) (UniProt P21728) (assay: NVS_GPCR_hDRD1: NovaScreen (NVS) G Protein-Coupled Receptor Assay for human Dopamine Receptor D1 (DRD1) (AID 2283269)).
D(1A) dopamine receptor (Homo sapiens), sequence (P21728 whole entry, looked up): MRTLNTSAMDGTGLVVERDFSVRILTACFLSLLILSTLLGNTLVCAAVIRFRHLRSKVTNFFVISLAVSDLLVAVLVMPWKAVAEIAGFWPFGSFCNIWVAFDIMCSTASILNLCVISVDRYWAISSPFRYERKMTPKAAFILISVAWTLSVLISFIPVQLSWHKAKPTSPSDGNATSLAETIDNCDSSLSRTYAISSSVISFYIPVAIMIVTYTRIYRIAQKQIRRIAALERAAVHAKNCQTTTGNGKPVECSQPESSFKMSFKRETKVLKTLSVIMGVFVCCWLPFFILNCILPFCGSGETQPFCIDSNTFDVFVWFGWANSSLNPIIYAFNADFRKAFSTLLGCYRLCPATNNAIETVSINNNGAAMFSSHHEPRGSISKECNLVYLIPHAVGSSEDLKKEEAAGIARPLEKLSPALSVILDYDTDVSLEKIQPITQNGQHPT
Procedure, shortened: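 Extracted HEK293 DRD1 is incubated 1 h with compound and a tritiated or iodinated radioligand, then filtered and counted. Screening runs 25 uM in duplicate with on-plate positive and negative controls.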

Row | Compound | AC50 | outcome
1 | Cc1ccc(OP(=O)(Oc2ccc(C)cc2C)Oc2ccc(C)cc2C)c(C)c1 | 14.3 µM (active) | 
2 | N#Cc1ccccc1N |  | inactive
3 | CC(C=O)Cc1ccc2c(c1)OCO2 (centres undefined) |  | inactive
4 | N#CCCC(Br)(C#N)CBr (centres undefined) | 11 µM (active) | 
5 | Oc1ccc(Cc2ccc(O)cc2)cc1 |  | inactive
6 | Brc1c(Br)c(Br)c(Oc2c(Br)c(Br)c(Br)c(Br)c2Br)c(Br)c1Br |  | inactive
7 | CCCCCCCCCCCCc1cccc(S(=O)(=O)O)c1 | 7.44 µM (active) | 
8 | O=S(=O)(C(Cl)(Cl)Cl)C(Cl)(Cl)Cl | 13.8 µM (active) | 
9 | CCCCCCCCCCCCN(C)C |  | inactive
10 | CC(C)(C)c1cc([N+](=O)[O-])cc(C(C)(C)C)c1O |  | inactive
11 | CCCCCCCCCCBr |  | inactive
12 | O=C1C=CC(=O)c2ccccc21 | 4.98 µM (active) | 
13 | [Cl][Sn]([c]1ccccc1)([c]1ccccc1)[c]1ccccc1 | 0.6 µM (active) | 
14 | OC(Cc1ccccc1Cl)(Cn1[nH]cnc1=S)C1(Cl)CC1 (centres undefined) |  | inactive
15 | O=[N+]([O-])c1ccc(Nc2ccccc2)cc1 | 8.91 µM (active) | 

What follows are compounds tested against Muscarinic acetylcholine receptor M2 (Homo sapiens) (UniProt P08172) (assay: NVS_GPCR_hM2: NovaScreen (NVS) G Protein-Coupled Receptor Assay for human Muscarinic, M2 Receptor (AID 2283273)).
Muscarinic acetylcholine receptor M2 (Homo sapiens), sequence (P08172 whole entry, looked up): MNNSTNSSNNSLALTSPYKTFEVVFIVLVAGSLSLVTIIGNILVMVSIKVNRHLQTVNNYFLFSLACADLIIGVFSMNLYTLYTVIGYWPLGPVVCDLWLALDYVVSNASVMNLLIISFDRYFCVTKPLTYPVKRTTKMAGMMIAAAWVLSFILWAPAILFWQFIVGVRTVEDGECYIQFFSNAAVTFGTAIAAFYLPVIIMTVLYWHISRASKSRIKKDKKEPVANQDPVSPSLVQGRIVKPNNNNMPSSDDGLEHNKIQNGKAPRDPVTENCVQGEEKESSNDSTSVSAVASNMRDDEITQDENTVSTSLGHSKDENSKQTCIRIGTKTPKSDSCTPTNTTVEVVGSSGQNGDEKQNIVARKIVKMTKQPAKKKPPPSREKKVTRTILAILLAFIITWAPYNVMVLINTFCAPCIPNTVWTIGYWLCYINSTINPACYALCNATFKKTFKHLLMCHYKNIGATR
Procedure, shortened: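 CHO membrane prep, radioligand + test compound, 1 h; filtration, scintillation count. Screen 25 uM duplicate → conc. series for actives. Readout: decrease in binding vs DMSO control.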

Row | Compound | AC50 | outcome
16 | Nc1ccc(N)cc1 | 9.36 µM (active) | 
17 | OCCN(CCO)CCO |  | inactive
18 | BrCCCCBr |  | inactive
19 | CCCCCCCCCCCCN(C)C | 22.6 µM (active) | 

Source: PubChem BioAssay (EPA / NIEHS)
